# Laboratory results: PubChem BioAssay (NCI)
# Compounds without any hit were thinned out: in the full panel of roughly 83,000, 20% have a hit.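 Treatment: one concentration, 48 hours, 96-well format. Scoring: percent growth, with anything below 10 considered active.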 A number with no mark means an inactive call. Activity calls are given as the source filed them.
# What was measured:
# Assay in all cases: NCI-60 one-dose screen, 48 h (100 = growth as untreated, 0 = no growth, -100 = all killed)
# Conditions in all cases: 10 µM
# NCI-H23 lung = test system: NCI-H23 lung
# NCI-H226 lung = test system: NCI-H226 lung
# NCI-H322M lung = test system: NCI-H322M lung
# HOP-62 NSCLC = test system: HOP-62 NSCLC
# NCI-H460 lung = test system: NCI-H460 lung
# HOP-92 NSCLC = test system: HOP-92 NSCLC
# NCI-H522 lung = test system: NCI-H522 lung
# A549/ATCC NSCLC = test system: A549/ATCC NSCLC
# 786-0 renal = test system: 786-0 renal
# COLO 205 colon = test system: COLO 205 colon
# DU-145 prostate = test system: DU-145 prostate
# MALME-3M melanoma = test system: MALME-3M melanoma
# MDA-MB-231 breast = test system: MDA-MB-231 breast
# RXF 393 renal = test system: RXF 393 renal
# SF-268 CNS = test system: SF-268 CNS
# SF-295 CNS = test system: SF-295 CNS
# SF-539 CNS = test system: SF-539 CNS
# UACC-257 melanoma = test system: UACC-257 melanoma
# M14 melanoma = test system: M14 melanoma
SMILES,growth (NCI-H23 lung),growth (NCI-H226 lung),growth (NCI-H322M lung),growth (HOP-62 NSCLC),growth (NCI-H460 lung),growth (HOP-92 NSCLC),growth (NCI-H522 lung),growth (A549/ATCC NSCLC),growth (786-0 renal),growth (COLO 205 colon),growth (DU-145 prostate),growth (MALME-3M melanoma),growth (MDA-MB-231 breast),growth (RXF 393 renal),growth (SF-268 CNS),growth (SF-295 CNS),growth (SF-539 CNS),growth (UACC-257 melanoma),growth (M14 melanoma)
Cc1ccc(-c2nc3ccc(C(=O)N=Nc4c(O)[nH]c5ccc([N+](=O)[O-])cc45)cc3[nH]2)cc1,64.6%,45.4%,105%,88.5%,103%,44.3%,78.3%,98%,85.2%,70.9%,47.8%,57.5%,66.9%,83.5%,60.1%,93.5%,52.7%,84.8%,73.8%
CC1(C)CC[C@]2(C(=O)O)CC[C@]3(C)C(=CC[C@@H]4[C@@]5(C)C/C(=C/c6ccncc6)[C@H](O)C(C)(C)[C@@H]5CC[C@]43C)[C@@H]2C1,37.6%,38.2%,34%,42.1%,34%,4.52% (active),42.1%,19.9%,48.4%,37.2%,57.9%,73.1%,34.1%,24.2%,46.9%,20.1%,27.8%,64.3%,61.6%
Cc1ccc(-c2nc3ccc(C(=O)N=Nc4c(O)[nH]c5ccc(Br)cc45)cc3[nH]2)cc1,-3.58% (active),91.7%,77.7%,68.7%,47.8%,88.3%,25%,87.1%,36.3%,61%,17.2%,90.5%,23%,66.1%,44.3%,93.6%,86.4%,99.7%,55.8%
Cc1ccc(NC(=O)NCn2c(=O)[nH]c3ccccc3c2=O)cc1,53.2%,22.5%,89.1%,44.8%,64.7%,30.7%,73.7%,81.1%,50.7%,115%,89%,79.3%,40.7%,30.3%,64.3%,95%,58.2%,94.5%,79.2%
O=C(Cn1cc(CSc2nnc3oc4ccccc4n23)nn1)Nc1ccc(Br)cc1,62.7%,45.2%,86.9%,38.5%,101%,32%,79.5%,76.5%,69.6%,103%,92.3%,87.8%,35.5%,6.71% (active),37.8%,43.7%,29.9%,88.8%,98.8%
CCCCCc1ccc(S(=O)(=O)Nc2cc(-c3csc(N(C)C(C)=O)n3)ccc2N2CCN(C)CC2)cc1,44.3%,37.4%,63.6%,54.2%,23.6%,-12.9% (active),32.8%,57.7%,8.85% (active),-65.6% (active),70.5%,-57.1% (active),-2.21% (active),-73.8% (active),73.2%,-10.1% (active),-58.7% (active),-21.8% (active),28.3%
C=C(C)[C@@H]1CC[C@]2(COP(=O)(OCC)OCC)CC[C@]3(C)[C@H](CC[C@@H]4[C@@](C)(CCCN)[C@H](C(=C)C)CC[C@]43C)[C@@H]12,23.3%,29%,62.1%,53.5%,8.95% (active),25.2%,19.6%,21.5%,20.4%,29.7%,38%,15.7%,21.9%,6.32% (active),42%,24.7%,19%,20.5%,18.2%
O=C(Nc1ccncc1)c1ccc(-n2c(=O)[nH]c3ccccc3c2=O)cc1,80.1%,87.4%,97.6%,99%,110%,77.1%,84.9%,106%,94.2%,102%,100%,96.3%,98.2%,88.9%,110%,95.6%,98.8%,109%,97.4%
COc1ccc(-c2nc(S(=O)(=O)c3ccc(C)cc3)c(S(=O)(=O)CC(=O)N(C)Cc3ccccc3)o2)cc1,44%,78.7%,93.1%,82.1%,82.6%,27.2%,-1.9% (active),84.9%,22.2%,45.9%,35.5%,16.7%,2.89% (active),-54.4% (active),64.8%,78.5%,36.8%,67.9%,35.7%
CCN1CCN(c2ccc(NC(=O)Nc3ccc(-c4cc(C(=O)NC(C)C)c5ncccc5n4)cc3)cc2C(F)(F)F)CC1,-86.3% (active),-81.2% (active),-66% (active),-87.8% (active),-40.5% (active),-77.2% (active),-86.3% (active),-87.6% (active),-93.6% (active),-78.2% (active),-54.9% (active),-97.5% (active),-91.9% (active),-96% (active),-16.3% (active),-92.4% (active),-98.9% (active),-95.6% (active),-88.4% (active)
CN1CCN(c2ccc(Nc3nc(NCCNC(=O)c4ccc(C(F)(F)F)cc4)c4sccc4n3)cc2)CC1,49.3%,72.3%,28.3%,19.4%,16.7%,-15.3% (active),24.6%,28.1%,-56.6% (active),-87.6% (active),45.7%,-100% (active),-36.1% (active),-82.2% (active),21.8%,-62.7% (active),-99.7% (active),-93.4% (active),-54.4% (active)
O=C(Nc1ccccc1)Nc1nc2ccccc2s1,78.5%,72.1%,84.4%,77.2%,95.3%,77.8%,72.3%,89.5%,102%,50.8%,104%,-10.2% (active),79.5%,110%,111%,82.3%,88.6%,20.8%,78.8%
C=C(C)[C@@H]1CC[C@]2(C(=O)OC)CC[C@]3(C)[C@H](CC[C@@H]4[C@@]5(C)CC[C@H](N)C(C)(C)[C@@H]5CC[C@]43C)[C@@H]12,-94.8% (active),-89.3% (active),-96.5% (active),-81.6% (active),-53.7% (active),-68.9% (active),-77.8% (active),-86.9% (active),-98% (active),-68.9% (active),-87.9% (active),-97.7% (active),-97.8% (active),-96% (active),-65.3% (active),-94.1% (active),-99.8% (active),-70% (active),-74% (active)
COc1ccc2[nH]c(O)c(N=NC(=O)COc3ccc(NC(=O)Nc4ccc(Cl)c(Cl)c4)cc3)c2c1,-80.4% (active),-75.6% (active),16.6%,-36% (active),15.5%,-47.4% (active),-90% (active),-54.5% (active),-33.2% (active),-49.3% (active),-60.3% (active),-79.6% (active),-89.7% (active),-87.5% (active),64.1%,-45.5% (active),-97.5% (active),11.3%,-42.2% (active)
CNC(=O)c1cc(-c2ccc(NC(=O)Nc3ccc(C)cc3)cc2)nc2cccnc12,101%,61.4%,96.6%,90.6%,105%,64.6%,87.5%,98.1%,104%,115%,109%,109%,93.3%,100%,104%,95.6%,99%,123%,116%
CN1CCN(c2ccc(Nc3nc(NCCCNC(=O)c4ccc(F)cc4)c4sccc4n3)cc2)CC1,74.8%,81.2%,79.9%,92.5%,62.5%,56.8%,87.5%,56.3%,-4.91% (active),90.3%,75.5%,-72.3% (active),58.1%,10.8%,74.6%,79.9%,-90% (active),-26.7% (active),-7% (active)
CC(C)NC(=O)c1cc(-c2ccc(NC(=O)Nc3ccc(N4CCN(C)CC4)c(C(F)(F)F)c3)cc2)nc2cccnc12,-84.6% (active),-69.1% (active),-90.6% (active),-88.4% (active),-61.7% (active),-74.8% (active),-90.8% (active),-78.9% (active),-93.8% (active),-81.1% (active),-88.7% (active),-96.3% (active),-91.6% (active),-89.8% (active),-42.9% (active),-96.5% (active),-100% (active),-88.6% (active),-86.6% (active)
Cc1ccc(-c2nc3ccc(C(=O)N=Nc4c(O)[nH]c5ccc(Cl)cc45)cc3[nH]2)cc1,-83.8% (active),-17.6% (active),3.76% (active),-73.7% (active),4.47% (active),-35.8% (active),-81.3% (active),28%,-42.9% (active),3.66% (active),6.16% (active),-28.7% (active),-73% (active),-68% (active),-33.4% (active),10.1%,33.2%,81.7%,6.09% (active)
COc1ccccc1NCc1ccc(CO)n1-c1ccc(C)cc1,94.3%,81.3%,100%,88.1%,111%,80.5%,93.7%,100%,104%,120%,111%,98.4%,91.2%,107%,94.7%,100%,94.7%,109%,101%
COC1CC(Cn2cc(COc3ccc4ccc(=O)oc4c3)nn2)C(OCc2ccccc2)C(OCc2ccccc2)C1OCc1ccccc1 (centres undefined),95.1%,92.8%,106%,98.9%,113%,80.3%,92.4%,92.3%,102%,121%,101%,106%,99.7%,80.1%,122%,102%,102%,110%,102%
Cc1ccc(S(=O)(=O)c2nc(-c3ccccc3)oc2S(=O)(=O)CC(=O)N2CCCC2)cc1,-77.9% (active),56.3%,73.6%,78.3%,26.4%,-85.6% (active),-96.3% (active),63.4%,-57.3% (active),-93.2% (active),-98.5% (active),-94.9% (active),-94.8% (active),-93.8% (active),-0.601% (active),70.3%,-100% (active),-92.2% (active),-48.3% (active)
CC(C)C(=O)Nc1ccc(C(=O)NC(=S)Nc2ccc(C(=O)O)cc2)cc1,101%,95.6%,105%,102%,102%,108%,90.6%,110%,102%,105%,110%,97%,104%,111%,93.9%,95.3%,95.3%,128%,105%
O=C(CS(=O)(=O)c1oc(-c2ccc(Cl)cc2)nc1S(=O)(=O)c1ccccc1)N1CCCC1,17.1%,71.9%,83.9%,93.5%,73.3%,-73% (active),-89.3% (active),79.1%,-44.3% (active),-91% (active),-100% (active),-99.2% (active),-88.3% (active),-97.8% (active),74.5%,80.8%,-78.6% (active),-77.8% (active),-31.5% (active)
CC(=C(c1ccc(OCCN2CCCCCC2)cc1)c1ccc(OCCN2CCCCCC2)cc1)c1ccc(Cl)cc1,-96% (active),-89.8% (active),-100% (active),-96.8% (active),-54.1% (active),-74.3% (active),-92.7% (active),-98.4% (active),-75.7% (active),-93% (active),-96.1% (active),-98.9% (active),-98.8% (active),-99.4% (active),-84.9% (active),-80.6% (active),-100% (active),-96.3% (active),-57.9% (active)
CCN1CCN(c2ccc(NC(=O)Nc3ccc(-c4cc(C(=O)NC)c5ncccc5n4)cc3)cc2C(F)(F)F)CC1,-99% (active),-61.9% (active),-100% (active),-92.2% (active),-100% (active),-81.8% (active),-93.3% (active),-88.4% (active),-100% (active),-76.3% (active),-100% (active),-100% (active),-100% (active),-94.4% (active),-77.5% (active),-99% (active),-100% (active),-96.7% (active),-100% (active)
N[C@@H](CSSC[C@H](N)C(=O)Nc1ccc(OCC2CCCC2)cc1)C(=O)Nc1ccc(OCC2CCCC2)cc1,-92.9% (active),-72.5% (active),-99.5% (active),-90.7% (active),-77.1% (active),-72.8% (active),-93.2% (active),-90.7% (active),-59.9% (active),-92.5% (active),-88.4% (active),-63.7% (active),-97.4% (active),-94.1% (active),-73.1% (active),-90.4% (active),-99.7% (active),-96.1% (active),-74.5% (active)
